BRCA1 expr up = activators of BRCA1 expression; MCF7-BRCA1-FFLuc reporter, luminescence, 48 h; response scale: scaled: vehicle 0%, 10 µM genistein 100%; AID 624202; 380,000 compounds, 1.1% hits; Potency, µM (doses to about 46.1 µM), actives largely listed as activators; further: nearly all actives have a fitted effect of over 80% in size
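Using MCF7 cells harboring a BRCA1 firefly luciferase reporter, plated 2 h before compound pinning, the screen measured luminescence after 48 h incubation. Responses were normalized to DMSO and 10 microM genistein, then fitted for concentration-effect.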
p53 reactivation = mutant p53 re-activation in reporter cells; 320,000 compounds, 0.063% hits; AID 504706; Potency, µM (series often up to 92.2 µM), hits mostly activators; H1299 p53-A138V BP100-luciferase reporter, luminescence, 24 h; further: nearly all actives have a fitted effect of over 45% in size
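p53-null H1299 cells stably carrying temperature-sensitive p53-A138V and a BP100-luciferase reporter were pinned with compounds (4-point, 1:5 series) and held 24 hrs at 37 deg C. Luminescence was read 10 min after detection reagent.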
RORg inh = inhibitors of mouse ROR gamma transcriptional activity | Drosophila S2 Gal4-RORgamma UAS-luciferase reporter, 20 h | Potency, µM (series often up to 53.6 µM), most hits filed as inhibitors | 310,000 compounds, 5.4% hits | AID 2551; further: nearly all actives have a fitted effect of over 60% in size
Target sequence (P51450 whole entry, looked up, the tested form may be a part): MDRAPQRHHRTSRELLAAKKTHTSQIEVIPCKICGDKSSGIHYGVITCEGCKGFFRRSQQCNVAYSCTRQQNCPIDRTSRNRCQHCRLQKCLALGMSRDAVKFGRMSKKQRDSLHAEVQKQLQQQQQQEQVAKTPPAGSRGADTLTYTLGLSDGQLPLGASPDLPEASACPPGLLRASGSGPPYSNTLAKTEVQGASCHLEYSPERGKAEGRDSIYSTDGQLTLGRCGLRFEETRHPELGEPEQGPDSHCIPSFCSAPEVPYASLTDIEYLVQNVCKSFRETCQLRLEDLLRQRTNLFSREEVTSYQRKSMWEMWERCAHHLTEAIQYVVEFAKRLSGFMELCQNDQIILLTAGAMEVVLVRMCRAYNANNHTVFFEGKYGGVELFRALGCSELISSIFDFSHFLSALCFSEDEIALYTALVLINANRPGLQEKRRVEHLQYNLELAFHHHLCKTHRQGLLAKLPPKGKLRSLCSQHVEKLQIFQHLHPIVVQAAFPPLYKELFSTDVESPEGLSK
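Drosophila S2 cells stably expressing Gal4-DBD/mouse RORγ fusion under metallothionein promoter plus UAS-luciferase; compound 1 h, then 700 uM CuSO4 induction for 20 h at ambient temperature; inhibition read as reduced luminescence.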
Giardia kill = Giardia lamblia killing; Giardia lamblia trophozoite viability; activity change, % at 7.66 µM, hits read low; 340,000 compounds, 0.15% hits; in the data active means activity change below about -80%; inconclusive means between about -30% and that limit;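 further: parasites exposed to compound for two days anaerobically before the ATP read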
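Each well holds 100 Giardia trophozoites and compound. After two days (48 hrs) at 37 deg C in anaerobic conditions, ATP is quantified by luminescence.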
ELG1 repair inh = blocks ELG1-dependent DNA repair in HEK293T cells. 330,000 compounds, 2.3% hits. AID 504467. Potency, µM (doses to about 46.1 µM), actives largely listed as inhibitors. HEK293T ELG1-luciferase reporter, luminescence, 16 h; DNA damage induced by 5-fluorouridine; further: nearly all actives have a fitted effect of over 55% in size
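5-Fluorouridine DNA damage + compound/DMSO, 2,000 cells/well, 16 h, 37 °C/5% CO2. ONE-Glo, 30 min RT, luminescence. Readout = decrease in reporter signal.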
Gal4-VP16 FLuc = counter-screen for ROR gamma inhibitors: Gal4-VP16 reporter; Drosophila S2 Gal4-VP16 UAS-luciferase, luminescence, 20 h; Potency, µM (highest dose often 53.6 µM), actives largely listed as inhibitors; 310,000 compounds, 3.5% hits; AID 2546;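 further: Gal4-VP16 expression switched on by copper sulfate through the metallothionein promoter; nearly all actives have a fitted effect of over 50% in size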
Hits are given with their value; - = inactive; ? = inconclusive; . = no result shown; [ ] = remark or other dose. Most compounds without a hit are left out; they make up all but 7.6% or so of the library. Unless noted, the call rests on the fitted dose curve; in most records, active means well fitted curve in the direction sought with a large enough effect; inconclusive means small, poorly fitted or top-dose-only effect, or another doubt; inactive means no such curve, though single readings can be large; an effect the other way counts as inactive or inconclusive.

SMILES	BRCA1 expr up	p53 reactivation	RORg inh	Giardia kill	ELG1 repair inh	Gal4-VP16 FLuc
CCOC(=O)N1N=C(c2ccc(OC)cc2)CC1(O)C(F)(F)F (configuration not stated)	?	-	?	-	?	?
CCOC(=O)N1CCN(C(=O)CCc2ccc(S(=O)(=O)NCCc3ccccc3)cc2)CC1	-	-	?	-	14.6µM	-
COc1ccc(-c2nc(CSCC(=O)NCc3ccc4c(c3)OCO4)c(C)o2)cc1OC	-	-	-	-	?	-
CN(CCN1CCOCC1)C(=O)c1cc(COc2ccc(F)cc2Cl)on1	-	.	.	.	.	.
c1ccc(CSc2nnc(Cc3ccccc3)o2)cc1	13µM	-	-	-	?	-
CCN(CC)S(=O)(=O)c1ccc(N=Nc2c(C)[nH]n(C(N)=S)c2=O)cc1	-	?	0.05µM	-	?	0.013µM
COc1ccc(-c2csc(NC(=O)c3ccccc3NS(=O)(=O)c3ccc(C)cc3)n2)cc1	-	.	-[10 µM]	-	13µM	?
Clc1cccc(-c2nc3nc4ccccc4nc3n2Cc2ccccc2)c1	-	-	-	-	?	-
Cn1nc(C(F)(F)F)c(C#N)c1N1CCN(c2ccc(F)cc2)CC1	-	-	-	-	10µM	-
COc1ccc(CNc2nc3ccccc3n2CCN2CCCCC2)c(OC)c1	-	-	13µM	-	-	-
Cc1ccc2c(c1)cc(CN(Cc1ccco1)C(=O)COc1ccccc1)c1nnnn12	-	-	?	-	20.6µM	-
CC(C)n1c(-c2cccnc2)nc2cnccc21	-	-	-	-	13µM	-
CCCCc1nc2cc(C(=O)N3CCCCC3C(=O)OC)ccc2o1 (configuration not stated)	-	?	-	-	?	?
Cc1c(C(=O)N2CCN(S(=O)(=O)c3ccc(F)cc3)CC2)oc2ccccc12	-	-	.	-	-	.
O=C(N/N=C/C(Br)=C/c1ccccc1)c1ccncc1	-	-	-	-	?	-
Cn1c(=O)c2[nH]c(COc3ccc(C(C)(C)C)cc3)nc2n(C)c1=O	-	-	-	-	5.8µM	?
S=c1[nH]nc(-c2ccco2)n1/N=C/c1ccc(Cl)cc1Cl	-	-	5.6µM	-	-	18µM
Cc1ccc2ccc(S(=O)(=O)NCc3ccco3)cc2c1	-	-	-	-	-	-
CCCCCCOC1(c2ccccc2)OC(=O)c2ccccc21 (configuration not stated)	-	-	-	-	-	-
CC(=C/c1ccccc1)/C=N/NC(=O)c1ccc2nc[nH]c2c1	-	-	-	-	?	-
COc1ccc(Nc2nc(C)c3ccccc3n2)cc1	-	?	?	-	?	-
COc1ccc2[nH]cc(CCNC(=S)NC3CCCC3)c2c1	-	-	10µM	-	-	?
COc1ccc(OC)c(-n2nnnc2SCC(=O)Nc2ccc3c(c2)OCCO3)c1	-	-	?	-	-	-
Clc1ccc2nc(N3CCCCC3)[nH]c2c1	?	?	-	-	?	-
CC1CCN(CCn2c(=S)[nH]c3cc4c(cc3c2=O)OCO4)CC1	-	-	-	-	-	-
SMILES	BRCA1 expr up	p53 reactivation	RORg inh	Giardia kill	ELG1 repair inh	Gal4-VP16 FLuc
Cc1ccc(C(=O)Nc2cnc3ccccc3c2)cc1	-	-	3.2µM	?	?	2.8µM
CCOC(=O)c1c(-c2ccccc2)nc2ccc(C)cn12	-	-	?	-	?	-
O=C(/C=C/c1ccco1)NC(=S)Nc1ccc(N2CCCC2)cc1	-	-	2µM	-	?	3.16µM
O=C(CSc1ccc(-c2ccc(F)cc2)nn1)N1CCCc2ccccc21	-	-	-	-	?	-
Cc1cccc(OCC(=O)NCC(C)(C)N2CCOCC2)c1	-	?	.	-	-	.
Cc1cc(Br)cn2c(Cc3cccc(F)c3)c(-c3ccccc3)nc12	-	.	.	.	.	.
COc1ccc(/C=N/n2c(COc3ccccc3)n[nH]c2=S)cc1OC	-	-	5µM	-	-	-
O=C(/C=C(\O)c1ccccc1)c1ccccc1O	.	.	4.5µM	.	.	4.5µM
O=C(OCc1nc2scc(-c3ccccc3)c2c(=O)[nH]1)c1cccc([N+](=O)[O-])c1	-	-	-	-	-	-

High-throughput results as filed in PubChem.
